Pf growth 48h = P. falciparum growth inhibition at 48 hours (one generation) | P. falciparum luciferase growth in erythrocytes, 48 h | Potency, µM (top dose mostly 28.7 µM), inactives show top-dose activity change, negative = inhibition, usual class: inhibitors | 310,000 tested, 5.9% active; note: potency is the fitted concentration of half-maximal effect; % is set by controls: 0 for no effect and ±100 for the full control effect
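Erythrocytes infected with P. falciparum carrying an integrated firefly luciferase reporter (2% hematocrit, 0.1% parasitemia final) were exposed to compounds in RPMI 1640 with 0.5% Albumax at 37 C, 5% CO2. Growth inhibition was scored as reduced luminescence.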
Pf growth 96h = P. falciparum growth inhibition at 96 hour, primary screen for plastid delayed-death inhibitors; P. falciparum luciferase reporter growth, 96 h; Potency, µM (series often up to 28.7 µM), for the others: top-dose activity change, negative = inhibition, actives largely listed as inhibitors; 320,000 tested, 6.9% active; note: potency is the fitted concentration of half-maximal effect; % is set by controls: 0 for no effect and ±100 for the full control effect
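Erythrocytes infected with luciferase-expressing P. falciparum were dispensed at 2% hematocrit and 0.05% parasitemia (final), then incubated with compounds 96 hours at 37 C in 5% CO2. Luminescence after detection reagent addition reported growth.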
NS1 inh = inhibitors of influenza NS1 protein function. Potency, µM (titrated, usually from 46.1 µM), without a hit: top-dose activity, positive = more growth. 270,000 tested, 0.4% active; calls by dose curve; note: potency is the fitted concentration of half-maximal effect; actives are rising curves; nearly all actives have a fitted effect of over 50% in size
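Growth recovery, yeast-based: influenza A NS1 expressed in S. cerevisiae causes slow growth, and suppressors are detected by OD600. The parent strain without NS1 is used as positive control.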
SARS PLP yeast = blocks SARS-CoV papain-like protease in a yeast assay; S. cerevisiae expressing SARS-CoV PLpro, growth rescue; Potency, µM (series often up to 32.9 µM), without a hit: top-dose activity, positive = growth rescue, most hits filed as activators; 330,000 tested, 0.19% active; calls by dose curve; note: potency is the fitted concentration of half-maximal effect; 0% is about no effect; nearly all actives have a fitted effect of over 55% in size
Shiga inhibitor = inhibitors of Shiga toxin in Vero cells. Vero cells, Shiga toxin protein synthesis inhibition reporter. inhibition, % at 38.7 µM. 290,000 tested, 9.2% active. AID 2315; in the data active = inhibition mostly above about 28%, no sharp cut-off; inactive = mostly below about 43%; note: 0% is about no effect
Cycloheximide cs = affects cycloheximide protein synthesis inhibition readout, counter-screen. cell reporter, cycloheximide protein synthesis inhibition counterscreen. max response, %. 300,000 tested, 12% active; in the data active = max response mostly above about 13%, no sharp cut-off; inactive = mostly below about 14%; note: read at 38.3 µM for the half of the compounds with a filed dose; 0% is about no effect
* hit, by the source's call; i = inactive; ? = inconclusive; . = not tested or not shown; [ ] = remark or other dose. Most compounds without a hit are left out; they make up all but 21% or so of the library. Unless noted, calls come from the whole dose curve; as a rule, active = well fitted inhibition curve with a large enough effect; inconclusive = small, poorly fitted or top-dose-only effect, or another doubt; inactive = no such curve, though single readings can be large or run the other way.

SMILES	Pf growth 48h	Pf growth 96h	NS1 inh	SARS PLP yeast	Shiga inhibitor	Cycloheximide cs
Cc1ccc(-c2nnc(Nc3ccccc3)c3ccccc23)cc1S(=O)(=O)NCC1CCCO1 (configuration not stated)	4.15µM*	?	5.7%	-1.3%	-4.8	-2.0
COc1ccc(-c2nc3ccccn3c2C=O)cc1	219.4%	55.3%	-10.6%	-34.4%	69.6*	45.3*
Cc1cc2oc(=O)cc(C)c2cc1NC(=O)CCl	?	4.65µM*	6.6%	17.5%	20.7	30.3*
COc1ccc(C2(C)NC(=O)N(CC(=O)NC(C)c3ccc(CC(C)C)cc3)C2=O)cc1 (configuration not stated)	.	-19.8%	10.8%	-1.4%	-5.9	-1.1
COc1ccc(NC(=O)Nc2cccc([N+](=O)[O-])c2)cc1Cl	6.57µM*	26.5%	-3.1%	-20.2%	26.8	30.2*
CCOC(=O)c1sc(=S)n(-c2ccccc2)c1SC	11.7µM*	13.1µM*	-14.1%	3.4%	-7.3	-2.2
O=C(CSc1ncn[nH]1)Nc1ccc(OCc2ccccc2)cc1	228.3%	98.8%	.	-0.9%	145.1*	33.6*
CCn1cc(C(=O)Nc2ccc(OC)c(S(=O)(=O)N3CCCCC3)c2)c(=O)c2ccc(C)nc21	3.2%	36.5%	5.1%	-1.6%	-8.7	-3.1
O=C(NNc1nc2ccccc2s1)c1ccc(F)cc1	13.1µM*	?	-21.3%	22.3%	88.9*	43.6*
O=C(Nc1oc2ccccc2c(=O)c1-c1ccc(Br)cc1)c1ccco1	-10.6%	-19.2%	-11.5%	-4.1%	11.9	8.6
O=C(O)c1ccccc1C(=O)NCc1c(Cl)cccc1Sc1ccc(Cl)cc1	-1.6%	27.4%	6.0%	-0.4%	-15.4	-3.7
CC(=O)Nc1cccc(NC(=O)CSc2nc(C)c(C)c(C)c2C#N)c1	26.3%	.	9.7%[9.22 µM]	-3.4%	-2.5	11.2*
COc1ccc(/C=N/OC(=O)Nc2ccccc2OC)cc1	341.0%	87.1%	-4.4%	-3.5%	93.9*	42.4*
Cc1occc1-c1nnc(SCC(=O)NC2CC2)n1C(C)C	6.2%	-3.9%	7.8%	1.8%	10.4	0.3
COc1cc(S(=O)(=O)N(Cc2ccccc2)CC2CCCO2)ccc1-n1cnnn1 (configuration not stated)	-9.1%	-2.1%	-4.8%	-0.6%	-12.1	-1.3
COc1ccc(N2CCN(C(=O)CCCn3c(=O)[nH]c4ccsc4c3=O)CC2)cc1	.	7.38µM*	3.0%	-0.6%	-3.8	-2.7
CC(C)Cn1c(N)c(C(=O)NCCN2CCOCC2)c2nc3ccccc3nc21	3.7µM*	18.1%	-11.8%	-0.7%	-1.2	-1.5
CC(OC(=O)CCN=C1NS(=O)(=O)c2ccccc21)C(=O)Nc1ccc(F)cc1 (configuration not stated)	10.7%	25.5%	.	3.4%	.	.
COC(=O)C(O)(NC(=O)OCc1ccccc1)C(F)(F)F (configuration not stated)	0.0%	37.0%	-3.3%	-1.9%	-3.9	1.2
CC1=NN(C(C#N)c2ccccc2C)C(C)(C)C1 (configuration not stated)	-14.2%[5.75 µM]	-1.6%	.	0.2%	13.2	-3.1
CCN(C(=O)c1cc2cc3ccc(C)cc3nc2o1)c1ccc(OC)cc1	?	-24.5%	-42.0%	-14.2%	37.3*	36.2*
O=C(Cc1ccccc1)NCC(=O)OCC(=O)c1ccccc1Cl	0.2%	16.2%	-5.7%	-2.9%	-6.8	-0.7
Cc1ccc(-c2nnn(CC(=O)N(c3ccc4c(c3)OCCO4)C(C(=O)NCC3CCCO3)c3ccc(F)cc3)n2)o1 (configuration not stated)	?	?	.	-6.6%	9.5	13.5
NC(=O)c1ccsc1NC(=O)COC(=O)c1c(F)cccc1Cl	132.8%	61.0%	.	-8.4%	.	.
CN(C)c1ccc(C(=O)OCC(=O)N2CCCCCC2)cc1	92.8%	119.6%	.	0.4%	105.9*	35.8*
SMILES	Pf growth 48h	Pf growth 96h	NS1 inh	SARS PLP yeast	Shiga inhibitor	Cycloheximide cs
O=C(Nc1ccccn1)c1ccc(NC(=O)c2ccco2)cc1	204.0%	?	-87.8%	-11.0%	71.5*	40.0*
CC(C)(C)OC(=O)N1CCC(c2c(C(=O)N3CCN(C(=O)c4ccco4)CC3)cnn2-c2ccc(F)cc2F)CC1	9.28µM*	49.7%	-5.1%	?	14.3	-2.4
COc1cc2c(cc1NC(=O)Cc1ccc(C)cc1)oc1ccccc12	69.8%	-29.3%	11.6%	-2.3%	93.2*	73.1*
CN(Cc1ccc(Cl)cc1)C(=O)COC(=O)CSc1ccc([N+](=O)[O-])cc1	-28.7%	-2.0%	.	-5.0%	.	.
CCOC(=O)C1CCCN(C(=O)c2cc3cc(F)ccc3[nH]2)C1 (configuration not stated)	?	?	-4.3%	-1.1%	41.5	6.3
O=C1CC(c2ccccc2)CC(O)=C1C=NCCN1CCN(Cc2ccccc2)CC1 (configuration not stated)	?	-12.9%	-1.4%	-0.1%	-9.7	-2.6
Cc1ccc(CNS(=O)(=O)c2cc3c4c(c2)C(C)C(=O)N4CCC3)cc1 (configuration not stated)	1.0%	?	12.0%	-4.9%	4.5	-0.9
CC(C)(C)C(=O)Nc1nc2c(s1)COc1ccccc1-2	?	?	2.0%	?	46.0*	19.5*
COCCN(C(=O)COC(=O)c1ccccc1Oc1ccccc1)c1c(N)n(Cc2ccccc2)c(=O)[nH]c1=O	-10.9%	?	-25.0%	27.6%	23.3	3.5
CN(C)c1ccc(C(=O)OCC(=O)N2CCCC2)cc1	40.0%	78.0%	-1.8%	-1.2%	53.4*	31.9*
O=C(NCCc1ccccc1)c1cc2sccc2n1Cc1ccccc1	?	?	5.0%	2.0%	18.5	15.5
COc1ccccc1-c1c(C(F)(F)F)oc2cc(OCC(=O)Nc3ccccc3C(F)(F)F)ccc2c1=O	?	5.22µM*	11.5%	-9.2%	-5.7	-3.3
COc1cccc(Sc2nc(-c3ccccc3)ncc2S(C)(=O)=O)c1	.	9.28µM*	1.6%	-1.2%	50.0*	31.1*
COc1cc(/C=N/NC(=O)Cn2ccc(C(F)(F)F)n2)cc(OC)c1OC	0.0%	-2.7%	.	-1.8%	1.3	-2.6
Cc1c(Cl)cccc1NC(=O)C1Cc2ccccc2CN1C(=O)c1ccccc1 (configuration not stated)	-11.6%	9.28µM*	6.3%	?	-7.4	7.2
CCCCn1c(C)cc2c(c1=O)[C@H]1O[C@](CCCC)(Cc3c1ccc1ccccc31)O2	-19.9%[5.75 µM]	6.1%[5.75 µM]	-2.5%	0.9%[6.58 µM]	i	-1.6
O=C(O)CNC(=O)CC1S/C(=N/N=C2/NC(=O)CS2)NC1=O (configuration not stated)	?	22.8%	2.7%	2.3%	16.4	-2.4
Cc1ccc(C(=O)Nc2cc3[nH]c(=O)oc3cc2C)cc1	30.9%	?	4.0%	-0.7%	24.5*	10.6
CCOC(=O)Cc1csc(SCC(=O)Nc2cc(Cl)ccc2Oc2ccccc2)n1	-18.7%	.	7.9%	-8.6%	18.4	2.1
S=C(Nc1ccc(Cl)cc1)N1CCCC1	14.9%	42.1%	-2.3%	21.0%	36.5	29.7*
